Screening data deposited in PubChem by National Center for Advancing Translational Sciences (NCATS).
Only some compounds are listed: those with a hit (about 3.3% of all), similar ones and a draw of the others.
PNC inhibitor: High Content Assay for Compounds that inhibit the Assembly of the Perinucleolar Compartment. PC3M PTB-GFP, PNC prevalence imaging, 16 h; stronger effect = lower value. activity change (PNC), negative = inhibition, % at 10 µM. 3.1% of 140,000 active;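 active means readout at or below -70, meaning at least 70% loss of cells showing the perinucleolar compartment, a nuclear body marking cancer cells; inconclusive means readout between -30 and a set limit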;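 further: plate controls were DMSO wells for no effect and camptothecin positive control wells for full effect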
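PC3M cells stably expressing PTB-GFP, 750–1000 cells/well, treated 16 h at 37 °C with compound (23 nl of library stock), in duplicate. After paraformaldehyde fixation and Hoechst stain, imaged at 20x; PNC prevalence scored by image analysis.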
HttQ103 aggreg: qHTS Multiplex Assay to Identify Dual Action Probes in a Cell Model of Huntington: Aggregate Formation (GFP). PC12 HttQ103-GFP aggregates, Acumen cytometry, 40 h. Potency, µM (highest dose often 46.1 µM), for inactives: at the top dose activity change, negative = inhibition, most hits filed as inhibitors. 1.1% of 220,000 active; further: potency means the concentration at half of the fitted maximal effect; on the % scale 0 is the no-effect control and ±100 the full control effect; nearly all actives have a fitted effect of over 60% in size
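PC12 cells with ecdysone-inducible HTT exon1 Q103-GFP, induced by 100 nM tebufenozide, given compounds in a concentration series. GFP aggregates (1–25 um, 6 SD above background) counted in lysates by laser-scanning cytometry, 488 nm excitation.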
ALOX12 inhib: qHTS Assay for Inhibitors of 12-hLO (12-human lipoxygenase). AID 1452, 2008. 0.12% of 150,000 active. Potency, µM (highest dose often 57.1 µM), for inactives: top-dose activity change, negative = inhibition, hits mostly inhibitors. purified 12-hLO, xylenol orange hydroperoxide absorbance. Polyunsaturated fatty acid lipoxygenase ALOX12 (Homo sapiens), P18054; further: potency means the concentration at half of the fitted maximal effect; on the % scale 0 is the no-effect control and ±100 the full control effect; nearly all actives have a fitted effect of over 55% in size
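Purified human 12hLO (150 nM final) was preincubated with compounds for 15 min at room temperature in 25 mM Hepes pH 7.0, 0.01% Triton X-100, then reacted with 40 uM arachidonic acid for 30 min. Hydroperoxide was detected with ferrous iron/xylenol orange.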
IMPase cell inh: qHTS Assay for Identifying the Cell-Membrane Permeable IMPase Inhibitors. inhibition (IP1 accumulation), % at 46.1 µM. 120,000 tested, under 10 active. CHO-M1 cells, IP1 accumulation, HTRF TR-FRET ratio. AID 901, 2007. Inositol monophosphatase 1 (Rattus norvegicus), P97697; active means well fitted curve in the direction sought with a large enough effect in the signal ratio, not every such curve was filed as active; inconclusive means small, poorly fitted or top-dose-only effect, or a change in a side signal; inactive means no such curve, though single readings can be large or run the other way; the % refers to the signal ratio;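 further: cells stimulated with carbachol in lithium chloride buffer; plate controls were DMSO basal wells for no effect and reference inhibitor wells for full effect; higher means more IMPase inhibition seen as more IP1 and lower FRET ratio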
Target sequence (P97697 whole entry, looked up): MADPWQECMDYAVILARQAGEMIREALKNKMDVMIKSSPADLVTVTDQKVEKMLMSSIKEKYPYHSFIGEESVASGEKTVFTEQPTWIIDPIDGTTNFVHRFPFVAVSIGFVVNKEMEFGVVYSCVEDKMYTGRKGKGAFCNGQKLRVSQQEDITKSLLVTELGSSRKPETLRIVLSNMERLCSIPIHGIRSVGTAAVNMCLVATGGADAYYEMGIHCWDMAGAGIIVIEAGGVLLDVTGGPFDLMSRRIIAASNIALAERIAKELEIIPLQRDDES
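Carbachol-driven Gq signalling in CHO-M1 cells (2000/well) generates IP1. Compounds that block IMPase raise IP1 and so reduce the FRET signal from Eu-anti-IP1 and d2-IP1 after a 10 min room-temperature lysis.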
NPSR antag: qHTS Assay for Antagonists of the Neuropeptide S Receptor: cAMP Signal Transduction; Q6W5P4; CHO-NPSR cells, cAMP TR-FRET, antagonist mode; Potency, µM (series often up to 38.3 µM), for the others: top-dose activity change, negative = inhibition, hits mostly inhibitors; 1% of 220,000 active; AID 1461, 2008; further: potency means the concentration at half of the fitted maximal effect; on the % scale 0 is the no-effect control and ±100 the full control effect; nearly all actives have a fitted effect of over 50% in size
Target sequence (Q6W5P4 whole entry, looked up): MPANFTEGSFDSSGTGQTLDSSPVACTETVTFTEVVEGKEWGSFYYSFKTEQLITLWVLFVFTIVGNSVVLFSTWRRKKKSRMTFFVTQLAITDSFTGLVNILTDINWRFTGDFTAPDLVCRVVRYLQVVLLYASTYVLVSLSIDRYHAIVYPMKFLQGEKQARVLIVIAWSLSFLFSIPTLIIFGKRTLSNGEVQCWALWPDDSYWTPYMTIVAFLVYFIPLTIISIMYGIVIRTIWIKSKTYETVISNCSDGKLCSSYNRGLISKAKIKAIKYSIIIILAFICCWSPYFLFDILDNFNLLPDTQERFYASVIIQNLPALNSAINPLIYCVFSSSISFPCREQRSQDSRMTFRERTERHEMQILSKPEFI
HTT cytoprotect: qHTS Multiplex Assay to Identify Dual Action Probes in a Cell Model of Huntington: Cytoprotection (ATP); PC12 HTT-Q103 induced, cytoprotection, ATP luminescence, 40 h; Potency, µM (highest dose often 56.4 µM), for the others: cytoprotection (ATP increase), actives largely listed as activators; 0.14% of 230,000 active; further: potency means the concentration at half of the fitted maximal effect; % of control where 0% means no effect; nearly all actives have a fitted effect of over 45% in size
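Rat PC12, Q103 Htt exon1-GFP fusion, ecdysone promoter; tebufenozide inducer 100 nM final; compound titration; qHTS, 1500 cells/well; ATPlite luminescent read.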
An asterisk follows results filed as active; ? = inconclusive; . = no result shown; [ ] = dose if it differs, or a comment. Unless noted, the call rests on the fitted dose curve; in most records, active means well fitted curve in the direction sought with a large enough effect; inconclusive means small, poorly fitted or top-dose-only effect, or another doubt; inactive means no such curve, though single readings can be large; an effect the other way counts as inactive or inconclusive.

SMILES	PNC inhibitor	HttQ103 aggreg	ALOX12 inhib	IMPase cell inh	NPSR antag	HTT cytoprotect
c1ccc(CN2CCC(Nc3ncnc4sccc34)CC2)cc1	.	10µM*	.	.	4%	-33%
CCOC(=O)c1cnc(SCc2nc(N)nc(Nc3ccc(F)cc3)n2)nc1N	?	?	-3%	13	-10%[46.1 µM]	-43%
O=C(Nc1ccccc1)NC1(C(=O)NCc2cccs2)CCCCC1	-96*	13%	3%	-3[1.84 µM]	-9%[46.1 µM]	5%[10 µM]
CCNc1ncc2nc(-c3ccc(OC)cc3)c(=O)n(CCC#N)c2n1	.	.	.	.	.	-6%
Cn1c(=O)c2c(nc(NC3CCCCC3)n2CC(O)COc2ccccc2)n(C)c1=O (stereo not drawn)	14	?	-2%	5	?	-47%
COc1ccc(N2C(=O)CC(NCCNc3ccc([N+](=O)[O-])cn3)C2=O)cc1 (stereo not drawn)	-100*	-10%	-1%	.	12%	.
NNC(=O)c1cncc(Br)c1	.	0%[9.22 µM]	.	.	11%	-3%[10 µM]
Cc1csc(SCc2ccc(C(=O)O)cc2)n1	-111*	-5%[9.22 µM]	3%	2	-8%[46.1 µM]	-5%
COc1ccc(-c2nc(-c3ccccc3)oc2NC(C)C)cc1	.	.	-2%	.	.	-2%
O=C(O)c1cccc(Nc2cc(Cl)c3nonc3c2[N+](=O)[O-])c1	.	12%	.	.	5%	?
N#CC(C#N)=C1C=CC=CN1/C(=C\c1ccco1)C(=O)c1ccc(Cl)cc1	?	3.5µM*	2%	4	?	?
O=C(CNC(=O)c1ccccc1Br)N/N=C/c1cc(Br)ccc1O	.	3.5µM*	.	.	-21%	-152%
Cc1cc(OCc2ccc(C(=O)n3cccn3)o2)ccc1Cl	-119*	-20%	-2%	-3	-5%	-9%[10 µM]
CC1CCc2c(sc(NC(=O)C3c4ccccc4Oc4ccccc43)c2C#N)C1 (stereo not drawn)	.	.	.	6	.	.
O=C(CSc1oc(-c2ccc(F)cc2)nc1S(=O)(=O)c1ccccc1)NCC1CCCO1 (stereo not drawn)	-119*	5%	-5%	2	-12%	23%[10 µM]
O=C(NCc1ccncc1)c1ccc(Oc2ccccc2)cc1	.	11µM*	.	.	4%	0%[10 µM]
Cc1cccc(NC(=S)NC(C)(C)CC(C)(C)C)c1	.	?	.	.	-44%	8.9µM*
Cc1noc(C)c1-c1nc(NC2CC2)c2ccccc2n1	.	.	.	.	.	-29%
CC(C)c1ccc(NC(=O)c2cc(S(=O)(=O)NCC3COc4ccccc4O3)ccc2F)cc1 (stereo not drawn)	-113*	?	-4%	.	-40%	.
N#Cc1c(-c2ccccc2)nc(SCc2nc(N)nc(N3CCCCC3)n2)[nH]c1=O	-4	3%	2%	-15	6.3µM*	-21%
CS(=O)(=O)N1CCc2cc(-c3csc(NC(=O)Cc4ccccc4)n3)ccc21	-119*	8%	-4%	10	-25%	-21%[10 µM]
CCCCc1c(CCC)c(=N)c2ccccc2n1C	45	8.9µM*	0%	12	3%[46.1 µM]	-4%[10 µM]
Cc1[nH]c(=O)[nH]c(=O)c1/C=N/NC(=O)[C@H](C)N	.	26%[9.22 µM]	.	.	-13%	-2%[10 µM]
CCOC(=O)c1c(NC(=O)c2ccc(N3C(=O)[C@@H]4[C@H](C3=O)[C@H]3C=C[C@@H]4C3)cc2)sc2c1CC(C)CC2 (stereo partly drawn)	-125*	-7%	2%	.	-10%	0%[10 µM]
CCCCc1c(O)nc(SCC(=O)c2ccccc2)n(-c2ccccc2OC)c1=O	.	11%[9.22 µM]	.	.	11%[7.67 µM]	17%[10 µM]
SMILES	PNC inhibitor	HttQ103 aggreg	ALOX12 inhib	IMPase cell inh	NPSR antag	HTT cytoprotect
Cc1ccc(C2C3CSCC=C3C(C#N)=C(N)C2(C#N)C#N)cc1 (stereo not drawn)	12	?	-11%	-4	-4%[46.1 µM]	-12%[10 µM]
Cc1ccc(/C=N/NC(=O)c2ccc(Br)o2)s1	-98*	12%	0%	.	-4%	.
CCCCNc1cc(C)nc(NCc2ccccc2)n1	6	10µM*	-9%	7	-15%[46.1 µM]	-75%
Cc1nn(-c2cc(N3CCCCC3)ccc2N)c(=O)c2ccccc12	-119*	?	-2%	0	-1%	13%[0.074 µM]
Cc1ccc(-c2c3c(nc4sc(C(N)=O)c(N)c24)CCCC3)o1	15	-16%	-3%	.	-8%	.
Cc1ccc(C(=O)N2c3ccc(C)cc3C(C)(c3ccccc3)CC2(C)C)cc1 (stereo not drawn)	.	.	.	4	.	.
Cc1cccc(NC(=S)N/N=C/c2c[nH]c3ccccc23)c1	-82*	1%	?	.	-22%	.
C#CCOCCOCCOCCNc1nc(N2CCN(C(=O)[C@H](CCCCN)n3cc(C(N)COC(=O)C(F)(F)F)nn3)CC2)nc(N2CCN(C(=O)[C@H](CCCCN)n3cc(C(N)CC(C)C)nn3)CC2)n1 (stereo partly drawn)	.	10%[9.22 µM]	.	.	34%	-2%[10 µM]
O=C(CNC(=O)C(c1ccccc1)c1ccccc1)N/N=C/c1ccc(O)cc1O	.	-27%[9.22 µM]	.	.	-3%	-20%[10 µM]
COc1nn(C(C)C(=O)N2N=C(C(F)F)CC2(O)C(F)F)cc1[N+](=O)[O-] (stereo not drawn)	?	-16%	3%	1	17%	1%[10 µM]
CCCN(CCC)c1ncnc2nc[nH]c12	0	7.9µM*	2%	8	-6%[46.1 µM]	5%
N=C(N)SCCc1ccccn1	.	.	6%[11.4 µM]	.	.	-15%[10 µM]
CN(C1CCS(=O)(=O)C1)S(=O)(=O)c1ccccc1 (stereo not drawn)	.	-21%[9.22 µM]	.	.	0%	-10%[10 µM]
Cc1sc(NC(=O)CSc2nnc(C(C)C)n2C)c(C#N)c1C	-86*	-22%	-1%	-4[0.369 µM]	7%[46.1 µM]	-4%[10 µM]
O=[N+]([O-])c1cc(Cl)ccc1N1CCCCC1	.	1%	.	.	-1%	-24%
O=c1c(O)c(-c2ccc(O)cc2)oc2ccc(O)cc12	.	.	0%	1	.	28%[1.9 µM]
COc1ccccc1N1CCN(C(=O)c2sc3nc(-c4ccccc4)cn3c2C)CC1	-95*	?	-1%	2	-19%[46.1 µM]	-25%[10 µM]
Cc1ccccc1N(CC(=O)NC1CCCC1)C(=O)C1(C)CC(=O)N=C2C=CC=CN21 (stereo not drawn)	-116*	11%	2%	.	2%[46.1 µM]	4%[10 µM]
COc1ccc(C(=O)N2CCC3(CCCN(Cc4cc(C(F)(F)F)cc(C(F)(F)F)c4)C3)CC2)cc1	.	.	0%	.	.	-6%
CC(C)CNC1=CC(=O)CC(c2ccco2)C1 (stereo not drawn)	-81*	16%	-17%	-2	-1%[46.1 µM]	4%
CCCS(=O)(=O)c1c(S(=O)(=O)CCC)c2ccc(C(N)=O)cn2c1C(=O)c1ccc(OC)cc1	.	-3%[9.22 µM]	.	.	-39%	-4%[10 µM]
